Assay in all cases: NCI-60 one-dose screen, 48 h (100 = growth as untreated, 0 = no growth, -100 = all killed)
Holding throughout (settings): 10 µM unless noted

Assay [1] concerns DU-145 prostate.
Assay [2] deals with K-562 leukemia.
The subject of assay [3] is MALME-3M melanoma.
Assay [4] deals with MDA-MB-231 breast.
Assay [5] deals with RXF 393 renal.
The subject of assay [6] is SF-268 CNS.
Assay [7] relates to SF-295 CNS.
The subject of assay [8] is SF-539 CNS.
In assay [9] the test system is UACC-257 melanoma.
In assay [10] the test system is M14 melanoma.

Several values for one entry are separate records, joined by “and”; a condition that tells them apart may be missing. Identical values can stand only once. The panel holds about 83,000 compounds, 20% with a hit somewhere; the sample as a whole holds those more often.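 96-well plates, one dose, 48 hours. Percent growth reported; active if below 10.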 Unmarked numbers belong to inactive results. Activity calls are given as the source filed them.

Turning to `O=[P+](O)c1cccnc1`, the growth is 114% in assay [1]; 99.1% in assay [2]; 106% in assay [3]; 107% in assay [4]; 114% in assay [5]; 98.2% in assay [6]. Further, the growth in [7] is 103%; in assay [8] it was 105%; in assay [9] it was 104%; in [10] it was 106%.
`CC[C@H](C)[C@H](NC(=O)C12CC(NC)(C1)C2)C(=O)N(C)[C@H](C[C@@H](OC(C)=O)c1nc(C(=O)N[C@@H](Cc2ccccc2)C[C@H](C)C(=O)OC)cs1)C(C)C`: the growth in assay [1] was -8.21% (active); in [2] it was 6.14% (active); in assay [3] it was 69%; in assay [4], 13.8%; in assay [5] it was 13.4%; in assay [6], 30.4%. In addition, the growth in assay [7] was 4.61% (active); in assay [8], -7.76% (active); in [9] it was 56.6%; in assay [10], 6.71% (active).
`O=C=Nc1ccc(Br)cc1`: the growth was 107% in assay [1]; 99.6% in assay [2]; 108% in assay [3]; 108% in [4]; 103% in [5]; 111% in assay [6]. Moreover, the growth is 94.8% in [7], 110% in assay [8], 110% in assay [9] and 100% in assay [10].
Take `O=[N+]([O-])c1ccc2scc3c4ccccc4nc-3c2c1`: the growth was -7.89% (active) in assay [1]; 3.96% (active) in assay [2]; -45% (active) in [3]; -76.1% (active) in [4]; -96.8% (active) in assay [5]; -0.718% (active) in assay [6]. In addition, the growth in assay [7] was 84.7%; in [8] it was -45% (active); in [9], -59.9% (active); in [10], -54.8% (active).
`CC(=O)C(N)Cc1ccccc1` (stereo not given): the growth was 99.3% in [1]; 98.8% in assay [2]; 105% in [3]; 105% in assay [4]; 101% in assay [5]; 105% in assay [6]. For the same compound, the growth in assay [7] was 102%; in assay [8], 100%; in assay [9], 73.3%; in assay [10], 90.1%.
Turning to `CC(=O)OC1CC2(O)C(CCC3(C)C(c4ccc(=O)oc4)CCC32O)C2(C)CCC(OC3OC(CO)C(O)C(O)C3O)C=C12` (stereo not given), the growth in [1] is -100% (active); in [2] it was -30.4% (active); in assay [3], -43.7% (active); in [4] it was -20.3% (active); in assay [5], -45% (active); in [6] it was -97.4% (active). The growth in [7] was -62.2% (active); in [8], -97.9% (active); in assay [9], -62.3% (active); in assay [10] it was -78% (active).
As to `CCC(=O)C(CC(C)N1CCCCCC1)(c1ccccc1)c1ccccc1` (stereo not given), the growth in assay [1] was 102%; in [2], 82.6%; in assay [3], 93.6%; in assay [4], 92.4%; in [5] it was 129%; in assay [6], 104%. In addition, the growth in assay [7] was 89.7%; in assay [8], 98.6%; in assay [9] it was 100%; in assay [10] it was 98.1%.
For the compound `O=C(O)C1C(C(=O)O)C2(Cl)C(Cl)=C(Cl)C1(Cl)C2(Cl)Cl` (stereo not given), the growth was 107% and 120% in [1]; 113% and 115% in assay [2]; 104% and 102% in assay [3]; 111% and 102% in [4]; 103% and 130% in assay [5]; 105% and 106% in [6]. Besides, the growth in assay [7] is 101% and 113%; in assay [8], 88.5%; in assay [9], 102% and 104%; in assay [10], 102% and 109%.
In the case of `CCN1C(=O)NC(=O)C(C)(N2C(=O)c3c(F)c(F)c(F)c(F)c3C2=O)C1=O` (stereo not given), the growth was 31.9% in [1]; -71.2% (active) in assay [2]; -39.6% (active) in [3]; 9.99% (active) in [4]; -63.8% (active) in assay [5]; 5.09% (active) in assay [6]. Besides, the growth in assay [7] is 84.1%; in [8] it was 18.6%; in assay [9] it was 38.5%; in [10], 24.4%.
As to `COc1ccc(CN)cc1OC`, the growth in assay [1] was 111% and 106%; in assay [2], 131%; in assay [3], 96.8%; in assay [4] it was 109% and 107%; in assay [5], 126%; in assay [6], 108% and 98.9%. In addition, the growth is 104% in [7]; 105% and 99.3% in [8]; 106% and 101% in [9]; 110% and 98.7% in assay [10].
Consider `CN(C)[C@@H]1C(=O)C(C(N)=O)=C(O)[C@@]2(O)C(=O)C3=C(O)c4c(O)ccc(Cl)c4[C@@](C)(O)[C@H]3C[C@@H]12`, for which the growth in assay [1] was 103%; in assay [2], 109% and 93.8%; in assay [3] it was 79.3% and 80.7%; in assay [4], 103% and 98%; in [5], 96.1% and 94.3%; in assay [6], 94.8% and 98.9%. Besides, the growth in assay [7] was 90.1% and 103%; in [8], 93.3% and 92.1%; in [9] it was 108% and 106%; in assay [10], 79.8% and 92.6%.

Source of the values: PubChem BioAssay (NCI).
